Test systems include T-47D breast; BT-549 breast; MDA-MB-435 melanoma; SW-620 colon; MCF7 breast; HCT-116 colon; KM12 colon.
Common to all, as to test: NCI-60 one-dose screen, 48 h (100 = growth as untreated, 0 = no growth, -100 = all killed)
Details in all cases: 10 µM unless noted

The panel holds about 83,000 compounds, 20% with a hit somewhere; the sample as a whole holds those more often.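 Each cell line was grown in a 96-well plate and treated with one concentration of compound for 48 hours. Values below 10 were considered active.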 Unmarked numbers belong to inactive results. Active and inactive are the calls of the source.

As for `COc1ccc(Br)cc1NC(=O)Nc1cccc2c1ccn2Cc1ccnc(N)c1`, the growth in the test on T-47D breast was 6.9% (active); with BT-549 breast, 51.1%; with MDA-MB-435 melanoma, 11.1%; with SW-620 colon it was 19.4%; with MCF7 breast, 16.5%; in the test on HCT-116 colon, 16.8%. Moreover, the growth with KM12 colon was 10.3%.

Take `COc1cc(OC)c(C(=O)/C=C/c2cc3c(cc2OCc2ccccc2)OC(C)(C)CC3)cc1CC=C(C)C`: the growth in the test on T-47D breast is 42.3%; with BT-549 breast, 27.2%; in the test with MDA-MB-435 melanoma it was 35.9%; with SW-620 colon, 25.5%; in the test with MCF7 breast, 28.8%; in the test with HCT-116 colon it was 28.5%. Besides, the growth in the test with KM12 colon was 42.4%.

`CCOC(=O)c1sc(NC(=O)COc2ccc(/C=C3\Cc4ccc(Cl)cc4C3=O)cc2)nc1C`: the growth in the test with T-47D breast is 92.9%; in the test with BT-549 breast it was 94.5%; in the test on MDA-MB-435 melanoma, 105%; in the test with SW-620 colon, 123%; in the test with MCF7 breast, 96.1%; in the test with HCT-116 colon, 92.9%. The growth in the test on KM12 colon is 112%.

For `COC(=O)[C@]12CC[C@@H](C)[C@H](C)[C@@H]1C1=CC[C@@H]3[C@@]4(C)C(C#N)=CC(C)=C4CC[C@@]3(C)[C@]1(C)CC2`, the growth in the test with T-47D breast was 68.2%; in the test on BT-549 breast, 98.7%; with MDA-MB-435 melanoma, 88.1%; in the test with SW-620 colon, 87.2%; in the test with MCF7 breast it was 90.1%; with HCT-116 colon, 68.4%. Further, the growth in the test on KM12 colon was 84.6%.

For the compound `O=C(COc1cccc(/C=C2\Cc3ccc(Cl)cc3C2=O)c1)Nc1nccs1`, the growth is 55.5% in the test on T-47D breast; 87.3% with BT-549 breast; 86.6% in the test on MDA-MB-435 melanoma; 110% in the test with SW-620 colon; 35.1% with MCF7 breast; 64.5% in the test on HCT-116 colon. Also, in the test on KM12 colon, the growth was 77.2%.

`C[C@@H](N)c1ccc(C(=O)Nc2ccnc3[nH]ccc23)cc1`: the growth was 61.9% in the test on T-47D breast; 13.9% with BT-549 breast; 80.4% with MDA-MB-435 melanoma; 20.5% in the test with SW-620 colon; 42.7% in the test on MCF7 breast; 14.4% in the test with HCT-116 colon. The growth in the test with KM12 colon is 30.3%.

As to `O=C1NC(=O)C(c2cnc3ccccn23)=C1c1cn2c3c(cc(F)cc13)CN(C(=O)N1CCCCC1)CC2`, the growth with T-47D breast was 33.8%; in the test on BT-549 breast it was 61.1%; in the test on MDA-MB-435 melanoma, 51.2%; in the test on SW-620 colon, 59.6%; in the test on MCF7 breast it was 35.2%; with HCT-116 colon, 17.1%. Also, the growth in the test on KM12 colon was 46.2%.

`N#CC1(C#N)C(c2cccs2)NC(c2cccs2)C1(C#N)C#N` (centres undefined): the growth with T-47D breast was 91%; in the test on BT-549 breast, 101%; with MDA-MB-435 melanoma, 107%; in the test on SW-620 colon it was 108%; in the test with MCF7 breast, 90.3%; in the test with HCT-116 colon, 97.6%. Moreover, in the test on KM12 colon, the growth was 100%.

Consider `CC(C)c1cc(CNc2nc(Nc3cc(C4CC4)[nH]n3)cc(N3CCN(C)CC3)n2)on1`, for which the growth with T-47D breast was 6.24% (active); in the test on BT-549 breast, -21.9% (active); in the test on MDA-MB-435 melanoma it was -10.9% (active); in the test with SW-620 colon, 7.6% (active); in the test on MCF7 breast, 11.5%; with HCT-116 colon, 3.46% (active). Besides, in the test on KM12 colon, the growth was 4.41% (active).

Consider `FC(F)c1nc2ccccc2n1-c1nc(N2CCOCC2)nc(N2CCOCC2)n1`, for which the growth is -36.1% (active) in the test on T-47D breast; -8.49% (active) with BT-549 breast; -8.55% (active) in the test with MDA-MB-435 melanoma; 13.4% in the test on SW-620 colon; 1.28% (active) with MCF7 breast; 14% in the test on HCT-116 colon. Besides, the growth with KM12 colon is 3.42% (active).

With `CC#CC(=O)N1CCC[C@H]1c1nc(-c2ccc(C(=O)Nc3ccccn3)cc2)c2c(N)nccn12`, the growth in the test with T-47D breast was 58.1%; in the test with BT-549 breast, 84.5%; in the test with MDA-MB-435 melanoma, 91.5%; with SW-620 colon it was 112%; in the test on MCF7 breast, 77.5%; in the test on HCT-116 colon, 83.7%. Further, the growth with KM12 colon is 91.8%.

Take `CCCCn1c(C)nc2cc(Nc3nc(N4CCCCC4)nc4nc[nH]c34)ccc21`: the growth in the test with T-47D breast is 6.78% (active); in the test with BT-549 breast, 18%; in the test with MDA-MB-435 melanoma, 37.4%; in the test with SW-620 colon, 79%; in the test with MCF7 breast, 32.5%; in the test with HCT-116 colon, 48.8%. The growth with KM12 colon is 38.1%.

Take `NS(=O)(=O)c1ccc(CCN2C(=O)/C(=C\c3ccc(Cl)cc3)C=C2c2ccc3ccccc3c2)cc1`: the growth in the test with T-47D breast was 71.8%; in the test on BT-549 breast, 95.1%; in the test on MDA-MB-435 melanoma it was 97%; in the test on SW-620 colon, 106%; with MCF7 breast it was 90.6%; in the test with HCT-116 colon it was 89.5%. The growth in the test with KM12 colon is 93%.

Consider `CCCCN1CCCC[C@@H]1C(=O)N[C@H](C(=O)N(C)[C@H](CCc1nc(C(=O)N[C@@H](Cc2ccccc2)C[C@H](C)C(=O)OC)cs1)C(C)C)C(C)C`, for which the growth is 45.3% in the test on T-47D breast; 52.3% with BT-549 breast; -6.94% (active) with MDA-MB-435 melanoma; 85.3% with SW-620 colon; 35.6% with MCF7 breast; 41.5% with HCT-116 colon. In the test on KM12 colon, the growth is 47.7%.

As for `O=C1NC(=O)/C(=C/c2ccc3nccc(-c4ccncc4)c3c2)S1`, the growth in the test with T-47D breast is -41.7% (active); in the test on BT-549 breast, -36.7% (active); in the test with MDA-MB-435 melanoma, -11% (active); in the test on SW-620 colon, 1.44% (active); in the test on MCF7 breast, 0.645% (active); with HCT-116 colon, -38.6% (active). In the test with KM12 colon, the growth is 1.44% (active).

In the case of `ClCc1ccc(-c2ccc(Cn3cnc4nc(Cl)nc(Cl)c43)cc2)cc1`, the growth in the test with T-47D breast was -10.5% (active); in the test with BT-549 breast, -44.8% (active); in the test with MDA-MB-435 melanoma, -19.5% (active); in the test on SW-620 colon it was -46.8% (active); with MCF7 breast, -42.4% (active); in the test on HCT-116 colon it was -72.4% (active). In addition, the growth in the test on KM12 colon was -63% (active).

As to `COC1CCC(N2C(=O)CNc3ncc(-c4ccc(C(C)(C)O)nc4)nc32)CC1` (centres undefined), the growth with T-47D breast is -24% (active); in the test on BT-549 breast, -8.77% (active); in the test on MDA-MB-435 melanoma it was -27.9% (active); with SW-620 colon it was 12%; in the test with MCF7 breast, 3.23% (active); in the test with HCT-116 colon, 11.4%. In addition, the growth in the test on KM12 colon was 7.39% (active).

These data come from PubChem BioAssay (NCI).
